Nine molecules from PubChem BioAssay (NCATS) can be followed below.

Several values for one entry are separate records, joined by “and”; a condition that tells them apart may be missing. Equal entries are not always repeated. Inconclusive results are not listed. Activity calls are given as the source filed them. Unless noted, calls follow the shape of the dose curve; as a rule, active = well fitted curve in either direction with a large enough effect (not every such curve was filed as active); inconclusive = small, poorly fitted or top-dose-only effect, or another doubt; inactive = flat fitted curve, though single readings scatter.

In experiment [1] the target is Cytochrome P450 1A2 (Homo sapiens) (UniProt P05177). Kind of experiment: p450-cyp1a2 (AID 410; calls by dose curve; also: potency is read from the fitted curve at half-maximal effect;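 as to activity change, negative = inhibition: -100% = full effect of reference inhibitor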). Put shortly: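 20nM CYP1A2, 100uM Luciferin-ME (=Km), 100mM KPO4; cpd 10 min RT; +NADPH regen, 60 min RT; stop/detect 20 min; luminescence. Normalized to furafylline 57 uM = full inhibition.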
Chain of Cytochrome P450 1A2 (Homo sapiens) (P05177 whole entry, looked up): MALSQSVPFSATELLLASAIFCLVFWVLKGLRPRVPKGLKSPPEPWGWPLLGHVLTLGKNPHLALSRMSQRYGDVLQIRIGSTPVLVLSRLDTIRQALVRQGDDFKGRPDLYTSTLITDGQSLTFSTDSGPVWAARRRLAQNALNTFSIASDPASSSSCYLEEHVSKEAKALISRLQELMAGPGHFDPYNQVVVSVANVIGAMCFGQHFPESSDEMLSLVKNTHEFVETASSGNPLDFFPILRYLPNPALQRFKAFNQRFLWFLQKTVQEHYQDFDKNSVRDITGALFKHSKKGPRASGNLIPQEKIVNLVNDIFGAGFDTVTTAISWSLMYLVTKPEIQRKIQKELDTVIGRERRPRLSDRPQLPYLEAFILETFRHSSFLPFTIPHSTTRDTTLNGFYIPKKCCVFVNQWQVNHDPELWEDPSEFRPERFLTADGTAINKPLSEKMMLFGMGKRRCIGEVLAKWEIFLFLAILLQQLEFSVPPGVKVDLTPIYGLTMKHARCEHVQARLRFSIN
A short description of experiment [2]: Stat Signaling Pathway (AID 446).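 Also: ME-180 cervical cancer cells given 40 pM IL-6 alongside compound; SIE-controlled beta-lactamase reporter measured as 460/530 nm FRET emission ratio; % is scaled to controls: 0 for no effect and ±100 for the full control effect.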 Put shortly: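 Compound effects on IL-6-induced STAT reporter activity were measured in ME-180 cells. After overnight culture, cells were co-treated with 40 pM IL-6 for 5 hrs before beta-lactamase substrate loading at room temperature.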
Experiment [3] deals with Glucocorticoid receptor (Homo sapiens) (UniProt P04150). In words: GR-GFP Redistribution (AID 450;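 active = compounds whose dose series gives a full or clear partial fitted curve of increased nuclear translocation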; also: potency is read from the fitted curve at half-maximal effect). To be noted: U2OS GR-GFP nuclear translocation, laser cytometry, 2 h.
Chain of Glucocorticoid receptor (Homo sapiens) (P04150 whole entry, looked up): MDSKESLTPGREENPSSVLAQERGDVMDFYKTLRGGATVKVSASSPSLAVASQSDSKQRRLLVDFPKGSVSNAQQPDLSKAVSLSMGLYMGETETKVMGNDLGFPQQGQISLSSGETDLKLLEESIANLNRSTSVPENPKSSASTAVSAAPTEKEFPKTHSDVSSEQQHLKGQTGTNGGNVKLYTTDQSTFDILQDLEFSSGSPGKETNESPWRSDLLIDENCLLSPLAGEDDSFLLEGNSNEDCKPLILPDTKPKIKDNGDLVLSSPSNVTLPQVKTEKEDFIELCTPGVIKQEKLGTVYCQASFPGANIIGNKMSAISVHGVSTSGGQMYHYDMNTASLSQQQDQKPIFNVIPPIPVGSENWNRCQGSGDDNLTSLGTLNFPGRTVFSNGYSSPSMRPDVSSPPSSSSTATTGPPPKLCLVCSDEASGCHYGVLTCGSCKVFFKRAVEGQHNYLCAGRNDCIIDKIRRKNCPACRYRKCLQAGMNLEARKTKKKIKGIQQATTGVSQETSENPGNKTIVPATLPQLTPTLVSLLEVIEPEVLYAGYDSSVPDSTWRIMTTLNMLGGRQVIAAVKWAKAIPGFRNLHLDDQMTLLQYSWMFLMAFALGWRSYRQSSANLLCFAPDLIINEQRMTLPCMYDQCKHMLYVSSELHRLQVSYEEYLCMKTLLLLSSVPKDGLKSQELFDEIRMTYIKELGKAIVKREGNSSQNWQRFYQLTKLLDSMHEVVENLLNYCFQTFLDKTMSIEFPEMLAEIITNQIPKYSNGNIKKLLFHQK
The target is the same in experiment [4]. Kind of experiment: GR-EFC Redistribution (AID 451; calls by dose curve; also: potency is read from the fitted curve at half-maximal effect). To be noted: CHO-K1 GR-EFC translocation, beta-gal luminescence, 2 h. In short, it runs like this:
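CHO-K1 cells stably expressing nuclear-localized β-gal enzyme acceptor and GR fused C-terminally to the enzyme donor fragment; ligand-driven nuclear translocation restores β-gal by complementation. Compounds titrated up to 46 uM final, 2 h at 37 °C; luminescence read.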

The target in experiment [5] is Mitogen-activated protein kinase 10 (Mus musculus) (UniProt Q61831). In words: JNK3 AlphaScreen Assay (AID 530).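 Also: kinase came from lysate of stimulated human HepG2 cells; signal reports phosphorylation of biotinylated GST-cJun 1-79 at Ser73 with 10 µM ATP; % is scaled to controls: 0 for no effect and ±100 for the full control effect.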 In short, it runs like this:
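Biotinylated GST-cJun(1-79) served as substrate for JNK3 in HepG2 lysates stimulated with IL-1beta and TNF-alpha. ATP was 10 uM final, pH 7.6. Ser73 phosphorylation was quantified by AlphaScreen (680 nm excitation).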

Experiment [6] concerns the target 3',5'-cyclic-AMP phosphodiesterase 4B (Homo sapiens) (UniProt Q07343). Kind of experiment: qHTS Assay for Inhibitors of PDE-IV (AID 607; active = well fitted activation curve with a large enough effect in the main read-out, with a control signal flat, not every such curve was filed as active; also: % of control where 0% means no effect). In short, it runs like this: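 ACTOne HEK293 cells carry a modified cAMP-gated CNG channel and express endogenous PDE4; plated 1000 cells/well, compounds up to 22.9 uM final. Membrane-potential dye fluorescence (ex 535/em 590) was read; parental cells received 10 uM forskolin + 100 uM RO 20-1724.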

A short description of experiment [7]: qHTS Assay for Lipid Storage Modulators (AID 1519; calls by dose curve). To be noted: Drosophila S3 cells, BODIPY lipid droplet/cell ratio, laser cytometry, cells loaded with oleic acid. In short, it runs like this:
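Cells seeded at 5,000 per well were treated with compounds over a concentration series and loaded with oleic acid (400 uM, as added). Lipid droplet fluorescence (488 nm excitation, 500-530 nm channel) was read by laser-scanning cytometry and normalized to 20 uM Triacsin C.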
Background: qHTS replaces the single test concentration by a dilution series.

For experiment [8], the target named is Ubiquitin carboxyl-terminal hydrolase 1 (Homo sapiens) (UniProt O94782). Kind of experiment: Inhibitors of USP1/UAF1: Pilot qHTS (AID 504865; active = well fitted inhibition curve with a large enough effect;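 also: rhodamine fluorescence freed from ubiquitin-rhodamine substrate followed over time; top concentration of the series differs between compounds; % is scaled to controls: 0 for no effect and ±100 for the full control effect; nearly all actives have a fitted effect of over 35% in size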). Put shortly: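 USP1/UAF1 complex (1nM) preincubated with compound 15 min at room temperature, then Ub-Rho substrate (150nM final) added. Fluorescence read kinetically at 480/540 nm, 6 reads every 60 seconds. Buffer: 50mM HEPES pH 7.8, 0.5mM EDTA, 0.1 mg/ml BSA, 1mM TCEP, 0.01% Tween-20.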
Chain of Ubiquitin carboxyl-terminal hydrolase 1 (Homo sapiens) (O94782 whole entry, looked up): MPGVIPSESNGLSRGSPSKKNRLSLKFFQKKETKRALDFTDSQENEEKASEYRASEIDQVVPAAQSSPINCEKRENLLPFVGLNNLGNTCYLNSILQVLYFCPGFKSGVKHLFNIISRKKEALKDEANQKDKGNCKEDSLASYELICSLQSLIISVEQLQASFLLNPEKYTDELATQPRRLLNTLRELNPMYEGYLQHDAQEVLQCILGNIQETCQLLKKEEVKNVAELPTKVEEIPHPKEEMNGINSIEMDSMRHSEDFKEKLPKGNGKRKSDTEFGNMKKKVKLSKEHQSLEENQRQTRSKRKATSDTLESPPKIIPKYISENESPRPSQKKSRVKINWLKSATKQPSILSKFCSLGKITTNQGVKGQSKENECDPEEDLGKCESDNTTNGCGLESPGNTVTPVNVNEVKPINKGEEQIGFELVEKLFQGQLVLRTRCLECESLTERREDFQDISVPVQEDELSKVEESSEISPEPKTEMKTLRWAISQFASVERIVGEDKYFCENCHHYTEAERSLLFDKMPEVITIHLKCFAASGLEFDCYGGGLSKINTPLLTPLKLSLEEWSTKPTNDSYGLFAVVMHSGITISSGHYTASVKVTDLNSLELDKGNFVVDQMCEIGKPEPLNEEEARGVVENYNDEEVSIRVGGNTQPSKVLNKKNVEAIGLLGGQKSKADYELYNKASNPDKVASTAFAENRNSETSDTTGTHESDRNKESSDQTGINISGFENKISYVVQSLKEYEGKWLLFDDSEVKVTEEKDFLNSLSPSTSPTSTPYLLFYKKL

Experiment [9] is described as follows: NFAT Signaling Pathway (AID 444).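 Also: carbachol stimulus at about its EC50 of 1 µM final; % is scaled to controls: 0 for no effect and ±100 for the full control effect.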 To be noted: Jurkat NFAT-bla M1, carbachol, beta-lactamase ratio, 5 h; at 17.2 µM (top of the series). Put shortly:
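Jurkat cells carrying an NFAT-driven β-lactamase reporter and co-transfected muscarinic M1 receptor were treated with compound plus carbachol (1 uM final, an EC50 level) for 5 h at 37 °C. CCF4 loading followed for 1 h at RT; 460/530 nm ratio gave %activity.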

Experiment [10] in a line: AP1 Signaling Pathway (AID 357).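 Also: ME-180 reporter cells stimulated with EGF at its EC50 level; % is scaled to controls: 0 for no effect and ±100 for the full control effect.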 Put shortly:
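Modulation of EGF-driven AP-1 transcription was assessed with a beta-lactamase reporter in ME-180 cells. Compound and EC50 EGF were co-incubated 5 hours at 37 °C before 2.5-hour CCF4 loading at room temperature and dual-emission reading.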

Experiment [11] addresses Luciferin 4-monooxygenase (Photinus pyralis) (UniProt P08659). In words: Biochemical firefly luciferase enzyme assay for NPC (AID 624030; active = well fitted inhibition curve with a large enough effect;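 also: purified P. pyralis luciferase at 10 nM with luciferin and ATP substrate; 0% = DMSO and -100% = full luciferase inhibition by PTC124 control; nearly all actives have a fitted effect of over 70% in size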). In short, it runs like this:
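Counter-screen for direct inhibition of the luciferase enzyme by approved-drug library compounds, run at 10 nM enzyme in 50 mM Tris acetate (final). Luminescence was read within 5 min of enzyme-buffer addition and normalized to PTC124 versus DMSO (0%).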

Experiment [12] in a line: qHTS profiling for inhibitors of Plasmodium falciparum proliferation (AID 504749; active = well fitted inhibition curve with a large enough effect; also: nearly all actives have a fitted effect of over 60% in size; also: potency is read from the fitted curve at half-maximal effect;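 as to activity, negative = inhibition: 0% = DMSO vehicle and full inhibition = artemisinin control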). To be noted: P. falciparum in erythrocytes, SYBR Green DNA, 72 h, at 12.8 µM (top of the series). Put shortly:
(§1)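 Fluorescence of SYBR Green-bound parasite DNA, read at 485/535 nm, served as the growth measure. Infected erythrocytes were cultured with compound 72 h; artemisinin (0.29 uM) and DMSO wells defined the normalization range.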

In experiment [13] the test system is 3D7. The experiment is described as above. To be noted: P. falciparum in erythrocytes, SYBR Green DNA, 72 h; series mostly up to 28.7 µM. Put shortly:
as §1

The test system of experiment [14] is C2A. The experiment is described as above. To be noted: P. falciparum in erythrocytes, SYBR Green DNA, 72 h; series mostly up to 28.7 µM. In short, it runs like this:
as §1

For experiment [15], the system named is CP211. The experiment is described as above. To be noted: P. falciparum in erythrocytes, SYBR Green DNA, 72 h; series mostly up to 28.7 µM. Put shortly:
as §1

Experiment [16] relates to CP217. The experiment is described as above. To be noted: P. falciparum in erythrocytes, SYBR Green DNA, 72 h; series mostly up to 28.7 µM. Put shortly:
as §1

Experiment [17] has as its system CP252. The description is as above. To be noted: P. falciparum in erythrocytes, SYBR Green DNA, 72 h; series mostly up to 12.8 µM. In short, it runs like this: as §1
Experiment [18] concerns CP262. Described as above. To be noted: P. falciparum in erythrocytes, SYBR Green DNA, 72 h; series mostly up to 28.7 µM. In short, it runs like this:
as §1

Experiment [19] relates to CP286. The experiment is described as above. To be noted: P. falciparum in erythrocytes, SYBR Green DNA, 72 h; series mostly up to 28.7 µM. In short, it runs like this:
as §1

Where [20] appears, read: measured here: cell count channel max response.
Where [21] appears, read: measured here: lipid channel max response.

Chain of 3',5'-cyclic-AMP phosphodiesterase 4B (Homo sapiens) (Q07343 whole entry, looked up): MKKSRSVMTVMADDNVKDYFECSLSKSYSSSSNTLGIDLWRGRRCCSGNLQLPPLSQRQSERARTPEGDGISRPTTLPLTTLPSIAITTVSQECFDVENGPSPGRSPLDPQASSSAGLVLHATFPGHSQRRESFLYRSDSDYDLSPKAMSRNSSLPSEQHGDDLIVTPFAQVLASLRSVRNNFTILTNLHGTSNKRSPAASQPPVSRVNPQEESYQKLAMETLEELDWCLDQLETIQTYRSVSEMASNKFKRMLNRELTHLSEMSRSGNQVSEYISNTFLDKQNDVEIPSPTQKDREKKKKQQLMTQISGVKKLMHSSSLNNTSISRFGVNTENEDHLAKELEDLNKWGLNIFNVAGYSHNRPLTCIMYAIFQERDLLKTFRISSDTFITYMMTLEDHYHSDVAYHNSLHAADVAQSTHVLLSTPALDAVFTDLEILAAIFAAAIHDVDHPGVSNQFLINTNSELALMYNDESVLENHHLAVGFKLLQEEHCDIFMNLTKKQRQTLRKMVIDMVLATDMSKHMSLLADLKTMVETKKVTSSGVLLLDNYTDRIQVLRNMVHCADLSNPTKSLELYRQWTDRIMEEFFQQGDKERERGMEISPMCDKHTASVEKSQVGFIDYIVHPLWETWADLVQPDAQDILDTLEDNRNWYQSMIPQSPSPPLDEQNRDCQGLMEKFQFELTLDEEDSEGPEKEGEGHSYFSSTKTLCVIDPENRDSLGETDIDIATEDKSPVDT
Chain of Luciferin 4-monooxygenase (Photinus pyralis) (P08659 whole entry, looked up): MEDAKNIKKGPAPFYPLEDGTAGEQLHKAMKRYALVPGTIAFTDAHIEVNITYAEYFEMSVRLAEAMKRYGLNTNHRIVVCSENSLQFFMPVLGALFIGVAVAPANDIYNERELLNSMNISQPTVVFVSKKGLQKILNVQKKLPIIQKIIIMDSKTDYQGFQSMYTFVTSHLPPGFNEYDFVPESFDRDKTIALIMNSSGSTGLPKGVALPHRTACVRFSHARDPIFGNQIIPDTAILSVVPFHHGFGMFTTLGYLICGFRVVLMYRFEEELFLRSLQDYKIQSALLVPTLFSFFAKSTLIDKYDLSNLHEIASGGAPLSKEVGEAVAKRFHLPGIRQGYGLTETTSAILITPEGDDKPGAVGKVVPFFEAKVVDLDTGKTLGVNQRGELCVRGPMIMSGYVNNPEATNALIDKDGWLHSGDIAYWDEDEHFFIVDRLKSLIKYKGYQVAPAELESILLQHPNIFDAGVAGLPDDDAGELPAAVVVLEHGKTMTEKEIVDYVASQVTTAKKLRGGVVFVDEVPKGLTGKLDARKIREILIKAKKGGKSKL

Turning to `COc1ccc(C(=O)OC2C[C@H]3CC[C@@H](C2)N3C)cc1OC` (some centres not stated), the Potency entry in experiment [1], in experiment [6] and in experiment [8] was “inactive” each time. Besides, the outcome in experiment [2] and in experiment [5] was inactive. For the same molecule, the Potency in experiment [3] and in experiment [4] was > 20.6 µM (inactive) each time. In addition, in experiment [7] (at 25.7 µM (top of the series)), the activity change, negative = inhibition is 0.262% (inactive). The max response in experiment [7] (setting [20]) is -3.69%; in experiment [7] (setting [21]) it was -3.27%.
In the case of `C[C@@H]1O[C@H](O[C@H]2C[C@@H](O)[C@@]3(CO)[C@H]4[C@@H](O)C[C@]5(C)[C@@H](C6=CC(=O)OC6)CC[C@]5(O)[C@H]4CC[C@]3(O)C2)[C@@H](O)[C@H](O)[C@@H]1O`, the activity change, negative = inhibition in experiment [9] was -76.3% (active); in [7] (at 25.7 µM (top of the series)), -0.396% (inactive). The outcome in experiment [5] was inactive. Besides, the max response is -4.59% in experiment [7] (setting [20]) and -4.25% in experiment [7] (setting [21]).
For the molecule `CCCCCCCCCc1ccc(O)cc1`, the molecule was called inactive in experiment [5]. The activity change, negative = inhibition in experiment [7] (at 57.5 µM (top of the series)) is 4.47% (inactive). Also, the results for the max response in [7] (setting [20]) and in [7] (setting [21]) were 4.78% and 11%, respectively.
As to `CN1CCC2=C[C@H](O)[C@@H]3OC(=O)c4cc5c(cc4[C@H]3[C@H]21)OCO5`, the call in experiment [10], in experiment [2] and in experiment [5] was inactive. In addition, the values for the activity change, negative = inhibition in experiment [9] and in experiment [7] (at 25.7 µM (top of the series)) were -12.8% (inactive) and 0.357% (inactive), respectively. For the same molecule, the Potency in [4] is > 20.6 µM (inactive). For the same molecule, the Potency result in experiment [6] is “inactive”. Moreover, the max response is -2.84% in experiment [7] (setting [20]) and -1.93% in [7] (setting [21]).
`CC[C@H]1C(=O)OC[C@H]1Cc1cncn1C`: the call in experiment [10] and in experiment [2] was inactive. Moreover, the activity change, negative = inhibition in experiment [7] (at 25.7 µM (top of the series)) was 0.358% (inactive). In addition, the max response was -8.31% in experiment [7] (setting [20]) and -6.45% in [7] (setting [21]). For the same molecule, the Potency result in experiment [8] was “inactive”.
Turning to `COc1cc2c(cc1O)C[C@H]1c3c(cc(O)c(OC)c3-2)CCN1C`, the Potency was 2.51 µM (active) in experiment [1]; > 20.6 µM (inactive) and > 46 µM (inactive) in [4]. Further, the activity change, negative = inhibition in experiment [9] was -8.08% (inactive); in [7] (at 25.7 µM (top of the series)), 0.193% (inactive). Further, the molecule was classed as inactive in experiment [2] and in [5]. The Potency entry in experiment [6] and in [8] was “inactive” each time. Also, the results for the max response in experiment [7] (setting [20]) and in experiment [7] (setting [21]) were 3.24% and 4.01%, respectively.
For `Clc1ccc([C@@H](OCCN2CCCCC2)c2ccccc2)cc1`, the Potency was 12.6 µM (active) in [1], > 20.6 µM (inactive) in [3], > 20.6 µM (inactive) in experiment [4] and 3.55 µM (active) in [19]. In addition, the activity change, negative = inhibition in [9] was -74.4% (active); in experiment [7] (at 25.7 µM (top of the series)), -2.71% (inactive). For the same molecule, the outcome in [2] and in [5] was inactive. Also, the values for the max response in experiment [7] (setting [20]) and in experiment [7] (setting [21]) were -5.28% and -7.74%, respectively. Also, the Potency result in experiment [11], in experiment [13], in experiment [14], in experiment [15], in [16] and in [17] was “inactive” throughout. Also, in experiment [18], the Potency result is “inactive”. The activity, negative = inhibition in [12] (parasite line A) was -2.83% (inactive); in [12] (parasite line B), -13.1% (inactive).
Take `CN1C[C@H](CO)C=C2c3cccc4[nH]cc(c34)C[C@@H]21`: the outcome in [10], in experiment [2] and in experiment [5] was inactive. Moreover, the Potency in experiment [4] is > 20.6 µM (inactive). In experiment [6], the Potency result is “inactive”. Moreover, the activity change, negative = inhibition in experiment [7] (at 25.7 µM (top of the series)) is 0.712% (inactive). Further, the figures for the max response in experiment [7] (setting [20]) and in experiment [7] (setting [21]) were -6.66% and -5.9%, respectively.
Consider `C[C@H]1[C@@H](O)[C@@H](C)/C=C\C=CCC\C=C/C=C\C=C/C=C[C@@H](O[C@H]2O[C@@H](C)[C@@H](O)[C@@H](N)[C@@H]2O)C[C@@H]2O[C@@](O)(C[C@@H](O)[C@H]2C(=O)O)C[C@@H](O)[C@@H](O)CC[C@@H](O)C[C@@H](O)C[C@@H](O)CC(=O)O[C@H]1C`, for which the molecule was called inactive in experiment [10] and in experiment [5]. The Potency entry in [6] is “inactive”. Further, the activity change, negative = inhibition in experiment [7] (at 25.7 µM (top of the series)) was -0.591% (inactive). In addition, the max response in experiment [7] (setting [20]) was 5.63%; in experiment [7] (setting [21]) it was 6.3%.
